Sampled rows, rich in hits. Any-hit rate of the full collection: about 2.8%.
esBAF inh: inhibitors of esBAF chromatin remodeling in mouse ES cells | reporter increase, % at 12.5 µM | Bmi1-luciferase knock-in reporter, 24 h; 100% = twice the neutral-well signal | actives 2% (n = 350,000); in the data active = activation above about 40%; inconclusive = no clear call, values can overlap the other calls;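 note: 0% = median of the plate's neutral control wells and 100% = double that signal; a rise in the Bmi1 reporter signal indicates esBAF inhibition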
Wnt act: activates Wnt/beta-catenin signaling in a reporter cell assay. actives 1.2% (n = 300,000). AID 743398. activator, plate reader. activation, % at 9.35 µM; in the data active = activation above about 30%, passing the limit was not always enough; inconclusive = no clear call, values can overlap the other calls;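 note: 0% = neutral control wells and 100% = positive control wells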
MITF act: activators of MITF-driven TRPM1 promoter activity in SK-MEL-5 cells. SK-MEL-5 TRPM1-promoter luciferase, 24 h; % of positive control, neutral wells = 0. activation, % at 12.5 µM. actives 0.75% (n = 300,000);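 active = mean activation of at least 80% with every replicate also reaching 80%; inconclusive = mean reaches 80% but some replicate falls short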;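 note: 0% = neutral control wells and 100% = parthenolide positive control wells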
FXN GAA850 act: frataxin GAA850 promoter activation; HEK293 lucGAA850 FXN promoter luciferase reporter, 24 h; percent of 10 µM SAHA response; activation, % at 6 µM; actives 0.56% (n = 360,000);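 active = activation above the average of all compounds screened plus 3 SD, cutoff fixed separately per campaign, cut at about 7.5% in these data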;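 note: 0% = DMSO wells and 100% = 10 µM SAHA wells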
An asterisk follows results filed as active.

Screening COc1ccc(/C=C/C(=O)C2C(=O)C=C(C)OC2=O)cc1O (centres undefined) returned esBAF inh 51*, Wnt act 35*, MITF act -9 and FXN GAA850 act 0.
`COc1ccccc1NC(=O)Nc1ccc(C(N)=O)cc1` gave Wnt act 9, MITF act 11 and FXN GAA850 act 2.
Screening Nc1ccc(Nc2nc(-c3ccncc3)cs2)cc1 returned esBAF inh 35, Wnt act 10, MITF act 120* and FXN GAA850 act -2.
Cc1c(C(=O)NCCCN2CCOCC2)sc2nc(-c3ccc(F)cc3)cn12 was read as esBAF inh 16, MITF act 24 and FXN GAA850 act 3.
For CCN(CC(=O)Nc1ccc2c(c1)OCCO2)C(=O)c1cc(Cl)nc2ccccc12 the results were esBAF inh 1, Wnt act -2, MITF act 6 and FXN GAA850 act -1.
For O=C(Nc1ccc(Cl)cc1)N[C@@H]1CC[C@@H](CCn2cc(-c3ccccc3F)nn2)O[C@@H]1CO the results were esBAF inh 1.
`Cc1[nH]n(-c2cccc(Cl)c2)c(=O)c1C=NCC(C)C` gave Wnt act 3, MITF act 111* and FXN GAA850 act 6.
CN=c1scc(-c2ccccc2F)n1/N=C/c1ccc(O)c(O)c1O was read as esBAF inh -78, Wnt act -7, MITF act -86 and FXN GAA850 act -1.
`CCC(=O)c1ccc(O)cc1` gave esBAF inh -3, Wnt act 2, MITF act 0 and FXN GAA850 act 3.
CC(=O)c1ccc(NC(=O)CCc2nnc3ccc(N4CCCC4)nn23)cc1 was read as esBAF inh 57*, Wnt act 10, MITF act 43 and FXN GAA850 act 2.
For O=C(COc1ccccc1)NCCSc1ccccc1 the results were esBAF inh 52*, Wnt act 18 and FXN GAA850 act 0.
Screening COc1ccc2c(c1)CCc1sc(NC(=O)c3ccco3)nc1-2 returned esBAF inh 23, MITF act 58 and FXN GAA850 act 2.
For Cc1sc(NC(=O)c2ccc(Br)s2)c(C(N)=O)c1C the results were esBAF inh inconclusive, MITF act 26 and FXN GAA850 act 2.
For COc1ccc(-c2ccc3nccn3c2)cc1 the results were esBAF inh 45*, Wnt act -1 and FXN GAA850 act 3.
Screening CC(=O)N(C)C[C@H]1Oc2ncc(C#CCc3ccccc3)cc2C(=O)N([C@@H](C)CO)C[C@@H]1C returned esBAF inh 2.
For CC1CCC(NC(=O)C(=O)Nc2ccc3c(c2)OCO3)CC1 (centres undefined) the results were esBAF inh 56*, Wnt act 32*, MITF act 63 and FXN GAA850 act 2.
O=C(NCc1ccccc1)c1c[nH]c2cc3c(cc2c1=O)OCCO3 was read as esBAF inh 51*, Wnt act 24, MITF act 39 and FXN GAA850 act 3.
Screening CNC[C@H]1Oc2ccc(NC(=O)Nc3cccc4ccccc34)cc2C(=O)N([C@H](C)CO)C[C@@H]1C returned esBAF inh -4.
CC(=O)Nc1cccc(N(C)S(C)(=O)=O)c1 was read as esBAF inh 5, Wnt act 0, MITF act 6 and FXN GAA850 act 3.
`O=C(Nc1ccc(NC(=O)c2cccs2)cc1)c1ccccc1` gave esBAF inh 48*, Wnt act 13, MITF act 57 and FXN GAA850 act 0.
For S=C(Nc1ccc2[nH]ccc2c1)NC1CCCCC1 the results were esBAF inh 66*, Wnt act 29, MITF act 59 and FXN GAA850 act 5.
For O=[N+]([O-])c1ccccc1COc1ccc(Cl)c2cccnc12 the results were esBAF inh -42, Wnt act 41*, MITF act 6 and FXN GAA850 act 5.
For O=C(CSc1ncnc2sccc12)N1CCCCC1 the results were esBAF inh 72*, Wnt act 9, MITF act 73 and FXN GAA850 act 4.
Screening Cc1noc(C)c1NC(=O)Nc1ccc2c(c1)C(=O)N([C@@H](C)CO)C[C@H](C)[C@@H](CN(C)C)OCCCC[C@H](C)O2 returned esBAF inh 1.
O=c1nc2sc3ccccc3n2c(=O)n1-c1ccc(Cl)cc1 was read as esBAF inh 46*, Wnt act 13, MITF act 114* and FXN GAA850 act 2.
Screening COc1ccc(-c2csc(Nc3ncccc3C)n2)cc1 returned esBAF inh -8, MITF act 49 and FXN GAA850 act 3.
`O=C(Nc1ccc(N2CCCC2)cc1)c1cc2ccccc2o1` gave esBAF inh 43*, Wnt act 2, MITF act 28 and FXN GAA850 act 5.
For CN1C(=O)c2cc(NC(=O)c3ccc(F)c(F)c3)ccc2OC[C@H]2O[C@@H](CC(=O)O)CC[C@@H]21 the results were esBAF inh -3.
COc1cccc(/C=C2\Oc3ccc(O)cc3C2=O)c1O was read as esBAF inh -65, Wnt act 38*, MITF act 16 and FXN GAA850 act 4.
For O=C(NCCc1cccs1)C1CC(c2cccc(F)c2)=NO1 (centres undefined) the results were esBAF inh -1, Wnt act -3, MITF act 2 and FXN GAA850 act 1.
For c1ccc(-n2ncc3c(NCc4cccs4)ncnc32)cc1 the results were esBAF inh 45*, Wnt act 71* and FXN GAA850 act 4.
For Cc1ccc(C)c(OCc2cc(C(=O)N3CCC(N4CCCC(O)C4)CC3)no2)c1 (centres undefined) the results were esBAF inh 1, Wnt act 0, MITF act 9 and FXN GAA850 act 3.
CCOc1ccccc1-n1nnnc1SCC(=O)O was read as esBAF inh -7, Wnt act 36*, MITF act 5 and FXN GAA850 act 2.
`Cc1cc(C)c2nc(N3CCN(C(=O)c4ccco4)CC3)sc2c1` gave esBAF inh 54*, Wnt act -21, MITF act 91* and FXN GAA850 act 2.
O=C(NCCCn1cccn1)c1cc(COc2ccccc2)on1 was read as esBAF inh 82*, Wnt act inconclusive and FXN GAA850 act -1.
Nc1nc(N2CCN(C(=O)c3ccco3)CC2)nc2ccc(Br)cc12 was read as MITF act 105* and FXN GAA850 act 7.
CCCCOc1ccc(-c2ncc([N+](=O)[O-])cn2)cc1 was read as esBAF inh 83*, Wnt act 40* and FXN GAA850 act 2.
COc1ccc(-c2csc(N3CCC(c4ccccc4)C3)n2)cc1 (centres undefined) was read as Wnt act -4, MITF act 66 and FXN GAA850 act 6.
COc1ccc(Nc2nc(-c3c[nH]c4ccccc34)cs2)cc1 was read as Wnt act 40*, MITF act 26 and FXN GAA850 act 8.
Cc1ccc(-c2cc(C(=O)N3CCCC3)no2)cc1 was read as esBAF inh -56, Wnt act 1, MITF act -9 and FXN GAA850 act -3.

Screening data (PubChem BioAssay)
